GRIN3A LBD mod – NR3A (human) ligand-binding domain modulation; NR3A LBD differential scanning fluorimetry, Tm shift; 0% = protein alone, 100% = glycine-bound protein; 2.5% of 340,000 active; Tm shift relative to glycine control, % at 25 µM;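 active = melting temperature shift of at least 10% of the positive control shift, at one fixed dose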
NTR1 ag – NTR1 (human) agonism; NTR1-U2OS beta-arrestin-GFP spot imaging, agonist mode; P30989; AID 493036; 0.17% of 330,000 active; activation, % at 20 µM;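 active = activation at or above 40% of the spot to cytoplasm intensity ratio, with at least 20 cells analyzed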
AI-2 QS mod – modulators of Vibrio harveyi AI-2 quorum sensing system. activity change, % at 7.5 µM. Vibrio harveyi JMH597 AI-2 luminescence/OD600 ratio, 9 h; active compounds read low; strain lacks LuxN and CqsS sensors; 0 = neutral-control median. 0.4% of 300,000 active. AID 2094; in the data active = activity change below about -75%, passing the limit was not always enough;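 also: luminescence divided by OD600 gain over 9 h not by final OD600 alone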
AHR act – activates the human aryl hydrocarbon receptor; P35869; AHR-responsive luciferase reporter cells, luminescence; activation, % at 5 µM; 2.5% of 320,000 active; AID 2796; in the data active = activation above about 47%
Target sequence (P35869 whole entry, looked up): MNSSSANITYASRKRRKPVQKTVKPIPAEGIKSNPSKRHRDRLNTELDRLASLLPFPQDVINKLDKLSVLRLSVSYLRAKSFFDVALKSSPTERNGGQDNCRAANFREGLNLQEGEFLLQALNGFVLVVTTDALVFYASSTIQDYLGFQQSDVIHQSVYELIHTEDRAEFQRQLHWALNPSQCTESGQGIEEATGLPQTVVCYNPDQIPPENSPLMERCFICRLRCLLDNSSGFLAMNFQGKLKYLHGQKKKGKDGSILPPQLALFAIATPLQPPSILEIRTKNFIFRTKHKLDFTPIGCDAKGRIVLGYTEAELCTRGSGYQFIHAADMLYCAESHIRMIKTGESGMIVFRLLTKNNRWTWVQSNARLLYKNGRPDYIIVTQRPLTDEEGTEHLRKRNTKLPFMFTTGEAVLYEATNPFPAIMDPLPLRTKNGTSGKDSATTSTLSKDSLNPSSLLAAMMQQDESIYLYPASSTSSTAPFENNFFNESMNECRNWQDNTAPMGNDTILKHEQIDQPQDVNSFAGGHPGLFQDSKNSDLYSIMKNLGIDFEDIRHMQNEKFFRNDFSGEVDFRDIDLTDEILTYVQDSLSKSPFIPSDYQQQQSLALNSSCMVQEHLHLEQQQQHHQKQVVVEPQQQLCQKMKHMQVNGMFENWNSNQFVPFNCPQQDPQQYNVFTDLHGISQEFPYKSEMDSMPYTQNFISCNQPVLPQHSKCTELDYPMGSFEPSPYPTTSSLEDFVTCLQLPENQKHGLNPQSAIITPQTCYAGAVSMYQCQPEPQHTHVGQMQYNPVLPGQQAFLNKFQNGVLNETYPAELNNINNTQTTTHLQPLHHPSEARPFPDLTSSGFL
Mot1-301 SUMO – inhibitors of SUMOylation pathway: yeast Mot1-301 growth rescue. S. cerevisiae Mot1-301 growth rescue, ATP luminescence, 38.5C; percent above DMSO median, 100 means doubled. growth rescue, % at 18.8 µM. 1% of 320,000 active;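 active = every valid replicate shows activation above 250% relative to neutral control wells; inactive = the rest, any valid replicate at or below 250%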
Cardio protect – protects H9c2 cardiomyocytes from peroxide injury. H2O2 injury protection, ATPLite, 2 h. protection from H2O2 cell death, % at 20 µM. 0.63% of 360,000 active;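 active = compounds giving at least 50% protection of heart cells from peroxide-induced death in the single-dose screen, raw or plate-pattern-corrected value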
NTR1 ag confirm – confirmation of agonists of human NTR1 | shares compounds with NTR1 ag | NTR1-U2OS beta-arrestin-GFP translocation imaging | activation, % at 20 µM | 38% of 480 active;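 active = mean activation at 20 µM of at least 40%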
Hits are given with their value; . = inactive; / = not tested or not shown. In the library only some 6.2% were active in any assay of this set; here they are far more common.

SMILES | GRIN3A LBD mod | NTR1 ag | AI-2 QS mod | AHR act | Mot1-301 SUMO | Cardio protect | NTR1 ag confirm
O/N=C/c1cc(Br)ccc1OCc1ccc(F)cc1 | . | . | . | . | . | . | /
CC(C)(C)c1nc(NC(=O)Nc2ccccc2)sc1Br | . | 44 | . | . | . | . | .
Cc1cc(-c2ccc(F)cc2)n2ncc(-c3ccccc3)c2n1 | / | / | / | / | / | . | /
Nc1ccc2c(c1)C(=O)N(CC1CCCO1)C2=O (stereo not given) | . | . | . | . | . | . | /
CC1(C)CC(=O)C(=Cc2cn(-c3ccccc3)nc2-c2ccc(Cl)cc2)C(=O)C1 | . | 63.0 | . | . | . | . | 83.4
O=C(CN1C(=O)c2ccccc2S1(=O)=O)NCCSc1ccccc1 | . | . | . | . | / | . | /
Brc1ccc(/C=N/Nc2ccccn2)cc1 | . | . | . | . | . | . | /
CCCCCOC(=O)C1=C(C)Nc2nnnn2C1c1ccccc1Cl (stereo not given) | . | 58 | . | . | / | . | .
COC(=O)CN1C(=O)C2(C(C#N)=C(N)Oc3n[nH]c(-c4cccs4)c32)c2ccccc21 (stereo not given) | . | 53.4 | . | . | . | . | .
COc1ccc(C(CCN2CCCCC2)c2c(OC)cc(OC)c3c(-c4ccccc4)cc(=O)oc23)cc1 (stereo not given) | . | 42 | . | . | . | . | 41
OCCNc1nc(Nc2ccccc2Oc2ccccc2)nc(N2CCCC2)n1 | . | 46 | . | . | . | . | .
COc1ccc(CCC(=O)Nc2nnc(C(F)(F)F)s2)cc1 | . | . | . | . | . | . | /
Cc1ncoc1C(=O)NC1CCCc2c1cnn2-c1ccc(C(C)(C)C)cc1 (stereo not given) | . | . | . | / | / | . | /
COc1ccc(-c2cn(CCO)c(-c3ccncc3)n2)cc1 | . | . | / | . | . | . | /
COc1cc2c(cc1OC)C(SC)=NC(C)(C)C2 | . | 48 | . | . | . | . | 80
COC(=O)c1oc2ccc(Br)cc2c1NC(=O)CN1CCN(C)CC1 | . | . | . | . | . | . | /
O=C(NCCCN1CCN(c2ccccc2F)CC1)C1CCN(S(=O)(=O)c2cccs2)CC1 | . | . | . | . | . | . | /
O=C(NCc1ccc2[nH]c3c(c2c1)CCCC3)c1ccc(S(=O)(=O)N2CCCCC2)cc1 | . | . | . | . | . | . | /
Cn1nc(C(=O)NCC2COc3ccccc3O2)c2ccccc2c1=O (stereo not given) | . | . | / | . | . | . | /
Cc1ccc(-c2csc3ncnc(Sc4nnc(CN5CCCCCC5=O)o4)c23)cc1 | . | 49 | . | . | . | . | 56
COc1ccc(C(=O)OCC(=O)Nc2nc3c(F)c(F)c(F)cc3s2)cc1OC | . | . | . | . | . | . | /
COc1cccc(-c2nc(NC3CCCC3)c3ccccc3n2)c1O | . | 60 | . | . | . | . | .
CCCCNc1c(-c2ccc(OC)c(SC(C)CC)c2)nc2ccc(C)cn12 (stereo not given) | . | 51 | / | . | . | . | 72
Cc1ccc(NC(=O)CSc2nnc(-c3cc(C)[nH]n3)n2N)c(C)c1 | . | . | . | . | . | . | /
Cn1ccc(-c2ccccc2)n1 | . | . | . | . | . | . | /
SMILES | GRIN3A LBD mod | NTR1 ag | AI-2 QS mod | AHR act | Mot1-301 SUMO | Cardio protect | NTR1 ag confirm
CN(C)S(=O)(=O)c1ccc(-c2csc(N/N=C/c3ccc(O)cc3)n2)cc1 | 23 | 52 | . | . | . | . | 55
COc1ccc(F)cc1COc1nc(C)nc2ccccc12 | . | . | / | . | . | . | /
Nc1nc(N)c(C=Nc2ccc(Br)cc2)c(Nc2ccc(Br)cc2)n1 | 51 | 59 | . | 99 | . | . | .
Cc1cn2c(=O)c(C(=O)NCc3ccc4c(c3)OCO4)cnc2s1 | . | . | . | . | . | . | /
COc1ccc(Br)c(/C=N/NC(=O)COc2ccc(-c3ccccc3)cc2)c1 | . | . | . | . | . | . | /
CCOc1cc(N2CCOCC2)c(OCC)cc1NC(=O)c1nn(CC)c(=O)c2ccccc12 | . | 45 | / | . | . | 54 | .
O=C(OCC1OC(n2cc(Br)c(=O)[nH]c2=O)C(Br)C1O)c1ccccc1 (stereo not given) | . | . | . | . | . | . | /
CC(C)(C)OC(=O)NCCCCCNC(=O)c1[nH]cnc1C(=O)Nc1ccc(Cl)cc1 | . | 48 | / | . | . | 66 | .
C=CCNC(=O)N1CCC(n2nccc2NC(=O)CCCc2ccccc2)CC1 | . | . | . | . | . | . | /
CN(C)S(=O)(=O)c1ccc(S(=O)(=O)NCc2cccs2)cc1 | . | 42 | . | . | . | . | .
COc1ccc(-c2csc(N3CCN(c4cc(C)nc5ccccc45)CC3)n2)cc1OC | . | 43.9 | . | . | . | . | 41.5
CCOC(=O)C1CCCN(C(=O)C2(c3ccc(Cl)cc3)CCCC2)CC1 (stereo not given) | / | / | / | / | / | . | /
Cc1ccc(N(Cc2ccccc2)C(=O)Cc2ccc(S(=O)(=O)N3CCOCC3)s2)cc1 | . | . | / | / | / | . | /
COCCCn1c(=NC(=O)c2ccccc2)c(C#N)cc2c(=O)n3cccc(C)c3nc21 | . | 50 | . | . | . | . | .
O=c1/c(=C\c2ccc(O)cc2)sc2nc(-c3ccccc3)c(-c3ccccc3)n12 | . | 46 | . | . | . | . | .
OC(CNCC(c1ccc(Cl)cc1Cl)c1c[nH]c2ccccc12)c1ccccc1 (stereo not given) | 24 | 59 | . | . | . | . | 44
CC(C)(C)OC(=O)NCCCCCNC(=O)c1[nH]cnc1C(=O)N[C@@H](Cc1ccccc1)C(=O)OC(C)(C)C | . | 47 | / | . | . | . | .
Cc1cc2c(N=NC(=O)C3CC3c3ccccc3)c(O)[nH]c2cc1Br (stereo not given) | . | 42 | . | . | . | . | .
COc1cccc(/C=C/C(=O)c2ccc(C)c([N+](=O)[O-])c2)c1 | . | 66.3 | . | . | 500.2 | . | .
Oc1ccc(Cl)cc1/C=C/c1ccc2cccc(O)c2n1 | 30.3 | 45.5 | . | / | / | . | .
COc1ccc(/C=C/C(=O)c2ccc(C)c([N+](=O)[O-])c2)cc1O | . | 43.1 | . | . | . | . | .
C[C@@H]1CN([C@H](C)CO)C(=O)c2cc(NS(=O)(=O)c3ccc(F)cc3)ccc2O[C@@H]1CN(C)Cc1ccc(Cl)c(Cl)c1 | 13.2 | . | / | . | / | . | .
Cc1ccc(C(=O)/C=C/C(=O)c2ccc(C)cc2)cc1 | . | 42 | . | . | . | . | 73
CC[C@@H](C(=O)[C@@H](C)[C@@H](O)[C@H](C)CCc1ccc(C)c(O)c1C(=O)O)[C@H]1O[C@](CC)([C@H]2CC[C@](O)(CC)[C@H](C)O2)C[C@@H]1C | . | 53 | . | . | . | . | 62
O=[N+]([O-])c1ccc(-c2cnc(SC(c3ccccc3)c3ccccc3)[nH]2)cc1 | 26 | 54 | . | . | / | . | .
Cc1ccc(CNC(=O)C2CCCN2C(=O)Nc2ccc(F)cc2)cc1 (stereo not given) | . | . | . | . | . | . | /
